# Reference: the supplement of paper PMC8728848
# About 410 targets per protein were measured; listed, in parts, are those with the strongest signals and a random draw of the rest.
# B1: Gal 2 (Homo sapiens), P05162 (protein)
# chain: MTGELEVKNMDMKPGSTLKITGSIADGTDGFVINLGQGTDKLNLHFNPRFSESTIVCNSLDGSNWGQEQREDHLCFSPGSEVKFTVTFESDKFKVKLPDGHELTFPNRLGHSHLSYLSVRGGFNMSSFKLKE
# Legend:
# Assay in all cases: glycan array binding signal (z-score within array); higher = stronger binding
# Details in all cases: glycan notation: IUPAC condensed, linker removed
# [1] = target: Fuc(a1-2)Gal(b1-3)GalNAc(b1-3)Gal(b1-4)Glc
# Outline: (§1)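 The binding signal is a Z-score computed within each array and averaged over linkers. Arrays of the same protein sequence at different concentrations or buffers were also averaged together. Data originate from 3228 arrays in the Consortium for Functional Glycomics database, kept only where the protein sequence was available.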
# [2] = target: Fuc(a1-2)Gal(b1-3)GlcNAc(b1-3)Gal(b1-4)Glc
# Outline: as §1
# [3] = target: Fuc(a1-2)Gal(b1-3)GlcNAc(b1-3)[Fuc(a1-2)Gal(b1-3)GlcNAc(b1-6)]GalNAc
# Outline: as §1
# [4] = target: Fuc(a1-2)Gal(b1-3)[Fuc(a1-4)]GlcNAc(b1-2)Man(a1-3)[Fuc(a1-2)Gal(b1-3)[Fuc(a1-4)]GlcNAc(b1-2)Man(a1-6)]Man(b1-4)GlcNAc(b1-4)[Fuc(a1-6)]GlcNAc(b1-4)[Fuc(a1-6)]GlcNAc
# Outline: as §1
# [5] = target: Fuc(a1-2)Gal(b1-4)GlcNAc(b1-3)Gal(b1-4)GlcNAc
# Outline: as §1
# [6] = target: Fuc(a1-2)Gal(b1-4)GlcNAc(b1-3)Gal(b1-4)GlcNAc(b1-3)Gal(b1-4)GlcNAc
# Outline: as §1
# [7] = target: Fuc(a1-2)Gal3S(b1-4)GlcNAc
# Outline: as §1
# [8] = target: Fuc(a1-2)Gal6S(b1-4)Glc6S
# Outline: as §1
# [9] = target: Fuc(a1-2)[Gal(a1-3)]Gal(b1-4)GlcNAc
# Outline: as §1
# [10] = target: Fuc(a1-2)[Gal(a1-3)]Gal(b1-4)GlcNAc(b1-2)Man(a1-3)[Fuc(a1-2)[Gal(a1-3)]Gal(b1-4)GlcNAc(b1-2)Man(a1-6)]Man(b1-4)GlcNAc(b1-4)[Fuc(a1-6)]GlcNAc
# Outline: as §1
# [11] = target: Fuc(a1-2)[GalNAc(a1-3)]Gal(b1-3)GlcNAc
# Outline: as §1
# [12] = target: Fuc(a1-2)[GalNAc(a1-3)]Gal(b1-4)GlcNAc
# Outline: as §1
# [13] = target: Fuc(a1-2)[GalNAc(a1-3)]Gal(b1-4)GlcNAc(b1-2)Man
# Outline: as §1
# [14] = target: Fuc(a1-2)[GalNAc(a1-3)]Gal(b1-4)[Fuc(a1-3)]GlcNAc(b1-3)GalNAc
# Outline: as §1
# Fuc(a1-3)GlcNAc = target: Fuc(a1-3)GlcNAc
# Outline: as §1
# [15] = target: Gal(a1-3)Gal(b1-3)GlcNAc(b1-2)Man(a1-3)[Gal(a1-3)Gal(b1-3)GlcNAc(b1-2)Man(a1-6)]Man(b1-4)GlcNAc(b1-4)GlcNAc
# Outline: as §1
# [16] = target: Gal(a1-4)Gal(b1-4)GlcNAc(b1-3)Gal(b1-4)Glc
# Outline: as §1
# Gal(b1-3)Gal = target: Gal(b1-3)Gal
# Outline: as §1
# [17] = target: Gal(b1-3)GalNAc(a1-3)[Fuc(a1-2)]Gal(b1-4)GlcNAc
# Outline: as §1
# [18] = target: Gal(b1-3)GlcNAc(a1-3)Gal(b1-4)GlcNAc
# Outline: as §1
# [19] = target: Gal(b1-3)GlcNAc(b1-3)Gal(b1-4)Glc
# Outline: as §1
# [20] = target: Gal(b1-3)GlcNAc(b1-3)Gal(b1-4)GlcNAc
# Outline: as §1
# [21] = target: Gal(b1-3)[Fuc(a1-4)]GlcNAc(b1-3)Gal(b1-4)[Fuc(a1-3)]GlcNAc
# Outline: as §1
# [22] = target: Gal(b1-3)[Neu5Ac(b2-6)]GalNAc
# Outline: as §1
# [23] = target: Gal(b1-4)GalNAc(a1-3)[Fuc(a1-2)]Gal(b1-4)GlcNAc
# Outline: as §1
# [24] = target: Gal(b1-4)GlcNAc(b1-2)Man(a1-3)[Gal(b1-4)GlcNAc(b1-2)Man(a1-6)][GlcNAc(b1-4)]Man(b1-4)GlcNAc(b1-4)[Fuc(a1-6)]GlcNAc
# Outline: as §1
# GalNAc(a1-3)Gal = target: GalNAc(a1-3)Gal
# Outline: as §1
# Glc(a1-6)Glc(a1-6)Glc = target: Glc(a1-6)Glc(a1-6)Glc
# Outline: as §1
# [25] = target: GlcNAc(a1-4)Gal(b1-4)GlcNAc(b1-3)Gal(b1-4)GlcNAc
# Outline: as §1
# [26] = target: GlcNAc(b1-2)Man(a1-3)[GlcNAc(b1-4)][GlcNAc(b1-2)Man(a1-6)]Man(b1-4)GlcNAc(b1-4)GlcNAc
# Outline: as §1
# [27] = target: GlcNAc(b1-3)[GlcNAc(b1-6)]GlcNAc(b1-4)GlcNAc
# Outline: as §1
# [28] = target: GlcNAc(b1-6)Gal(b1-4)GlcNAc
# Outline: as §1
# Man(b1-4)GlcNAc = target: Man(b1-4)GlcNAc
# Outline: as §1
# [29] = target: Neu5Ac(a2-3)Gal(b1-3)[Fuc(a1-4)]GlcNAc
# Outline: as §1
# [30] = target: Neu5Ac(a2-3)Gal(b1-4)GlcNAc(b1-3)Gal(b1-4)GlcNAc
# Outline: as §1
# [31] = target: Neu5Ac(a2-3)Gal(b1-4)GlcNAc(b1-3)Gal(b1-4)GlcNAc(b1-3)Gal(b1-4)GlcNAc(b1-2)Man(a1-3)[Neu5Ac(a2-3)Gal(b1-4)GlcNAc(b1-3)Gal(b1-4)GlcNAc(b1-3)Gal(b1-4)GlcNAc(b1-2)Man(a1-6)]GalNAc
# Outline: as §1
# [32] = target: Neu5Ac(a2-3)Gal(b1-4)[Fuc(a1-3)]GlcNAc(b1-3)Gal(b1-4)GlcNAc
# Outline: as §1
# [33] = target: Neu5Ac(a2-6)Gal(b1-4)GlcNAc(b1-2)Man(a1-3)[GlcNAc(b1-4)][Neu5Ac(a2-6)Gal(b1-4)GlcNAc(b1-2)Man(a1-6)]Man(b1-4)GlcNAc(b1-4)GlcNAc
# Outline: as §1
# [34] = target: Neu5Ac(a2-6)Gal(b1-4)GlcNAc(b1-2)Man(a1-6)[Man(a1-3)]Man(b1-4)GlcNAc(b1-4)GlcNAc
# Outline: as §1
# [35] = target: Neu5Ac(a2-6)Gal(b1-4)GlcNAc(b1-3)Gal(b1-4)GlcNAc(b1-2)Man(a1-3)[Neu5Ac(a2-6)Gal(b1-4)GlcNAc(b1-3)Gal(b1-4)GlcNAc(b1-2)Man(a1-6)]GalNAc
# Outline: as §1
# [36] = target: Neu5Ac(a2-6)Gal(b1-4)GlcNAc(b1-6)[Gal(b1-3)GlcNAc(b1-3)]Gal(b1-4)Glc
# Outline: as §1
# [37] = target: Neu5Ac(b2-6)Gal(b1-4)GlcNAc
# Outline: as §1
# [38] = target: Neu5Gc(a2-3)Gal(b1-4)[Fuc(a1-3)]GlcNAc
# Outline: as §1
binder,measurement,setting,value
B1,glycan array binding signal (z-score),[1],3.12
same,glycan array binding signal (z-score),[2],2.35
same,glycan array binding signal (z-score),[3],-0.048
same,glycan array binding signal (z-score),[4],0.137
same,glycan array binding signal (z-score),[5],2.16
same,glycan array binding signal (z-score),[6],2.4
same,glycan array binding signal (z-score),[7],-0.17
same,glycan array binding signal (z-score),[8],-0.193
same,glycan array binding signal (z-score),[9],2.52
same,glycan array binding signal (z-score),[10],8.45
same,glycan array binding signal (z-score),[11],3.75
same,glycan array binding signal (z-score),[12],5.89
same,glycan array binding signal (z-score),[13],13.5
same,glycan array binding signal (z-score),[14],-0.08
same,glycan array binding signal (z-score),Fuc(a1-3)GlcNAc,-0.254
same,glycan array binding signal (z-score),[15],-0.222
same,glycan array binding signal (z-score),[16],-0.229
same,glycan array binding signal (z-score),Gal(b1-3)Gal,-0.268
same,glycan array binding signal (z-score),[17],9.48
same,glycan array binding signal (z-score),[18],-0.111
same,glycan array binding signal (z-score),[19],0.74
same,glycan array binding signal (z-score),[20],0.837
same,glycan array binding signal (z-score),[21],-0.269
same,glycan array binding signal (z-score),[22],-0.237
same,glycan array binding signal (z-score),[23],5.71
same,glycan array binding signal (z-score),[24],-0.215
same,glycan array binding signal (z-score),GalNAc(a1-3)Gal,-0.281
same,glycan array binding signal (z-score),Glc(a1-6)Glc(a1-6)Glc,-0.2
same,glycan array binding signal (z-score),[25],-0.28
same,glycan array binding signal (z-score),[26],-0.084
same,glycan array binding signal (z-score),[27],-0.396
same,glycan array binding signal (z-score),[28],-0.272
same,glycan array binding signal (z-score),Man(b1-4)GlcNAc,-0.273
same,glycan array binding signal (z-score),[29],-0.214
same,glycan array binding signal (z-score),[30],-0.292
same,glycan array binding signal (z-score),[31],0.02
same,glycan array binding signal (z-score),[32],-0.229
same,glycan array binding signal (z-score),[33],-0.169
same,glycan array binding signal (z-score),[34],-0.12
same,glycan array binding signal (z-score),[35],-0.008
same,glycan array binding signal (z-score),[36],-0.21
same,glycan array binding signal (z-score),[37],-0.244
same,glycan array binding signal (z-score),[38],-0.212
